# PubChem BioAssay (EPA / NIEHS)
# Results filed as inconclusive are left out. Active and inactive are the calls of the source. Rule for the calls, unless noted: active = hit-call score of the fitted dose curve at least 0.9, where 1 is the maximum; inactive = score below 0.9.
# Legend:
# [1] = read-out: Interleukin-1 alpha (IL1a), IL1A (gene 3552); experiment: BSK_LPS_IL1a: BioMAP Diversity Plus: LPS Assay for Interleukin-1 alpha (IL1a) Biomarker Activity (AID 2283080); details: primary human HUVEC with PBMC; actives raise or lower the signal
# Outline: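 HUVEC/PBMC co-culture, LPS system; 24 h after dosing; IL-1a by ELISA; gain or loss of signal fitted bidirectionally vs DMSO baseline.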
# [2] = read-out: Monocyte Chemoattractant Protein-1 (MCP1), CCL2 (gene 6347); experiment: BSK_LPS_MCP1: BioMAP Diversity Plus: LPS Assay for Monocyte Chemoattractant Protein-1 (MCP1) Biomarker Activity (AID 2283081); details: primary human HUVEC with PBMC; actives raise or lower the signal;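 for AC50: secreted MCP-1 protein quantified by ELISA in culture supernatant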
# Outline: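 ELISA read-out of MCP-1 after 24 h chemical dosing of a human umbilical vein endothelial cell/peripheral blood mononuclear cell co-culture stimulated with LPS. Gain or loss of signal fitted relative to DMSO controls.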
# [3] = BSK_LPS_PGE2: BioMAP Diversity Plus: LPS Assay for Prostaglandin E2 (PGE2) Biomarker Activity (AID 2283082); details: primary human HUVEC with PBMC; actives raise or lower the signal;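 for AC50: secreted prostaglandin E2 measured by ELISA in LPS-stimulated co-culture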
# Outline: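 Primary human endothelial cells and blood mononuclear cells, co-cultured with LPS, receive test chemical; PGE2 ELISA follows at 24 h, with SRB-stained parallel cultures flagging cytotoxicity.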
# [4] = read-out: Macrophage colony-stimulating factor (MCSF), CSF1 (gene 1435); experiment: BSK_LPS_MCSF: BioMAP Diversity Plus: LPS Assay for Macrophage colony-stimulating factor (MCSF) Biomarker Activity (AID 2283083); details: primary human HUVEC with PBMC; actives raise or lower the signal
# Outline: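 HUVEC + PBMC co-culture (human primary), 24 h post-dose; M-CSF by ELISA; gain/loss of signal fitted bidirectionally vs DMSO baseline.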
# [5] = read-out: Tissue Factor, F3 (gene 2152); experiment: BSK_LPS_TissueFactor: BioMAP Diversity Plus: LPS Assay for Tissue Factor Biomarker Activity (AID 2283084); details: primary human HUVEC with PBMC; actives raise or lower the signal
# Outline: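 HUVEC/PBMC co-culture, LPS-activated; CD142 ELISA read 24 h post-dose; bidirectional curve fit vs DMSO negative control.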
# [6] = read-out: Tumor necrosis factor (Homo sapiens) (UniProt P01375); experiment: BSK_LPS_TNFa: BioMAP Diversity Plus: LPS Assay for Tumour Necrosis Factor alpha (TNFa) Biomarker Activity (AID 2283085); details: primary human HUVEC with PBMC; actives raise or lower the signal;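 for AC50: TNFa protein level quantified by ELISA in the co-culture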
# Outline: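 ELISA-based TNFa endpoint in a human endothelial–PBMC co-culture sampled 24 h post-exposure. Curves were fitted in both directions using DMSO as baseline of activity.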
# [7] = read-out: Vascular cell adhesion molecule 1 (VCAM1), VCAM1 (gene 7412); experiment: BSK_LPS_VCAM1: BioMAP Diversity Plus: LPS Assay for Vascular cell adhesion molecule 1 (VCAM1) Biomarker Activity (AID 2283086); details: primary human HUVEC with PBMC; actives raise or lower the signal
# Outline: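 Measured by ELISA: VCAM-1 in LPS-activated HUVEC/PBMC co-cultures 24 h after treatment. Values reflect bidirectional fitting with DMSO as baseline.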
# [8] = read-out: CD38, CD38 (gene 952); experiment: BSK_SAg_CD38: BioMAP Diversity Plus: SAg Assay for CD38 Biomarker Activity (AID 2283087); details: primary human HUVEC with PBMC; actives raise or lower the signal
# Outline: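 Measures CD38 on a human endothelial/PBMC co-culture driven by SEB and TSST-1, 24 h after compound exposure, using ELISA with fluorescence detection; DMSO defines baseline for bidirectional curve fitting.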
# [9] = read-out: CD40, CD40 (gene 958); experiment: BSK_SAg_CD40: BioMAP Diversity Plus: SAg Assay for CD40 Biomarker Activity (AID 2283088); details: primary human HUVEC with PBMC; actives raise or lower the signal
# Outline: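 HUVEC/PBMC co-culture, 24 h post-dose; CD40 by ELISA, fluorescence intensity; bidirectional fit vs DMSO negative control.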
# [10] = read-out: CD69, CD69 (gene 969); experiment: BSK_SAg_CD69: BioMAP Diversity Plus: SAg Assay for CD69 Biomarker Activity (AID 2283089); details: primary human HUVEC with PBMC; actives raise or lower the signal;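 for AC50: cell surface CD69 protein quantified by ELISA with fluorescence detection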
# Outline: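 HUVEC co-cultured with PBMC were dosed with chemical, and CD69 was measured by ELISA with fluorescence read-out 24 h later. Bidirectional curve fitting used DMSO as negative control and activity baseline.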
# [11] = read-out: Monocyte Chemoattractant Protein-1 (MCP1), CCL2 (gene 6347); experiment: BSK_SAg_MCP1: BioMAP Diversity Plus: SAg Assay for Monocyte Chemoattractant Protein-1 (MCP1) Biomarker Activity (AID 2283090); details: primary human HUVEC with PBMC; actives raise or lower the signal
# Outline: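 Values derive from bidirectional fitting of ELISA-measured MCP1 against DMSO controls. Readings were taken 24 h after dosing human vascular endothelial cells co-cultured with peripheral blood mononuclear cells under superantigen stimulation.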
# [12] = read-out: E-selectin (Homo sapiens) (UniProt P16581); experiment: BSK_SAg_Eselectin: BioMAP Diversity Plus: SAg Assay for Eselectin Biomarker Activity (AID 2283091); details: primary human HUVEC with PBMC; actives raise or lower the signal
# Outline: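 E-selectin ELISA readout at 24 h post-dosing in human umbilical vein endothelial cell/PBMC co-culture; gain or loss of signal fitted relative to DMSO baseline.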
# [13] = read-out: Monokine induced gamma interferon (MIG), CXCL9 (gene 4283); experiment: BSK_SAg_MIG: BioMAP Diversity Plus: SAg Assay for Monokine induced gamma interferon (MIG) Biomarker Activity (AID 2283092); details: primary human HUVEC with PBMC; actives raise or lower the signal
# Outline: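 HUVEC plus human PBMC co-culture, chemicals dosed and MIG (CXCL9) quantified by ELISA at 24 h. Bidirectional curve fitting against DMSO as negative control and baseline, so both gain and loss of signal count as activity.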
# [14] = BSK_SAg_PBMCCytotoxicity: PBMC Cytotoxicity Assessment in the BioMAP Diversity Plus: SAg Assay (AID 2283093); details: primary human HUVEC with PBMC;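 note: PBMC viability measured as Alamar Blue reduction fluorescence at 546/580 nm; fitted both ways against DMSO so a hit may be loss or gain of signal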;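 for AC50: PBMC superantigen activated with SEB plus TSST-1 one hour after compound addition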
# Outline: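 Alamar Blue reduction (6 h, 546/580 nm) reports PBMC cytotoxicity after 90 h superantigen activation (SEB, TSST-1; 20 ng/mL final each) with 1 h compound pre-treatment. Gain or loss of signal fitted versus DMSO.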
# [15] = read-out: Interleukin-8 (IL8), CXCL8 (gene 3576); experiment: BSK_SAg_IL8: BioMAP Diversity Plus: SAg Assay for Interleukin-8 (IL8) Biomarker Activity (AID 2283094); details: primary human HUVEC with PBMC; actives raise or lower the signal
# Outline: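 Primary human endothelial cells with PBMC, exposed 24 h; IL-8 determined by ELISA, analysed bidirectionally relative to DMSO.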
# [16] = BSK_SAg_Proliferation: Cell Proliferation Assessment in the BioMAP Diversity Plus: SAg Assay (AID 2283095); details: primary human HUVEC with PBMC;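 note: relative cell number as total protein by SRB absorbance in sub-confluent culture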
# Outline: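 A human primary co-culture of umbilical vein endothelium and blood mononuclear cells receives compound; relative cell number is quantified at 96 h by SRB staining and 560 nm absorbance, with DMSO-referenced bidirectional curve fitting.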
# [17] = BSK_SAg_SRB: Viability Assessment in the BioMAP Diversity Plus: SAg Assay (AID 2283096); details: primary human HUVEC with PBMC;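 note: cells read one day after compound addition; hits may be either gain or loss of signal compared with DMSO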
# Outline: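 This overt-cytotoxicity endpoint quantifies protein in human endothelial/PBMC co-cultures at 24 h using SRB absorbance (560 nm) after trichloroacetic acid fixation. Values reflect signal change from the DMSO negative control, fitted bidirectionally.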
# [18] = molecular target: human CYP19A1, CYP19A1 (gene 1588) (UniProt P11511); experiment: NVS_ADME_hCYP19A1: NovaScreen (NVS) CYP450-related Enzyme Activity (ADME) Assay for human CYP19A1 (AID 2283098; active = hit-call score of the fitted dose curve at least 0.9, where 1 is the maximum;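 for AC50: potency for inhibitors seen as loss of fluorescent enzyme signal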)
# human CYP19A1, CYP19A1 (gene 1588), sequence (P11511 whole entry, looked up): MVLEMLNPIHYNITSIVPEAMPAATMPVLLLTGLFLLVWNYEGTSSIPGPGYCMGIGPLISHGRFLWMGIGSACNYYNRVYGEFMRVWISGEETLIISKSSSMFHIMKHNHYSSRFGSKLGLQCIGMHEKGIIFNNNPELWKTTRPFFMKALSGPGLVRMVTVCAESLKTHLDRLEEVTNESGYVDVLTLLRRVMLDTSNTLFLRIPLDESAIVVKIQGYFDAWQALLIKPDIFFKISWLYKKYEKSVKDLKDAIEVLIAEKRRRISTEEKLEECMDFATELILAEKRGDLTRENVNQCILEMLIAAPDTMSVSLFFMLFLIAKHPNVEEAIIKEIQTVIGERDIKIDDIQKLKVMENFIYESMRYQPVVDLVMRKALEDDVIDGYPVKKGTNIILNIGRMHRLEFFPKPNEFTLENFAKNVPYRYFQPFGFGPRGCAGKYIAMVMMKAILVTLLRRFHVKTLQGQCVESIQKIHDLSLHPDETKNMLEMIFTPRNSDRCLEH
# Outline: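 Compounds were first screened at 10 uM in duplicate against purified enzyme, with a fluorogenic substrate and fluorescence intensity detection after 0.5 h. Inhibition appears as reduced signal against acetonitrile control.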
# E-selectin (Homo sapiens), sequence (P16581 whole entry, looked up): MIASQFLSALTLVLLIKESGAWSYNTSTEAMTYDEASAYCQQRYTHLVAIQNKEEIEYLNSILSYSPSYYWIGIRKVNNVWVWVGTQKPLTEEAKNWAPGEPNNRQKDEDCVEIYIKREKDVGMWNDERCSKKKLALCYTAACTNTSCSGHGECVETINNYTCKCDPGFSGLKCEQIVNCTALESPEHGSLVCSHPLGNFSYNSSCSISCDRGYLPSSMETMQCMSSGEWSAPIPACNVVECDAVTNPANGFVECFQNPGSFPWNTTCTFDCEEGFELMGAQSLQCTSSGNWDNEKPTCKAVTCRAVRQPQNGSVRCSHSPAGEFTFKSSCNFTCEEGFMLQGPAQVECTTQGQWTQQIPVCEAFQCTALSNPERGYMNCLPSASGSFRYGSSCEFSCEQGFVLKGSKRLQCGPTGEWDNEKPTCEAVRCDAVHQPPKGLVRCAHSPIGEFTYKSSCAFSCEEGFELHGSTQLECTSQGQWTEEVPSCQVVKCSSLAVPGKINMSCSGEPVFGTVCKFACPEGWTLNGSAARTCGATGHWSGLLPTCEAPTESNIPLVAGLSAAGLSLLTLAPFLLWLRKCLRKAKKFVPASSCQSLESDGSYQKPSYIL
# Tumor necrosis factor (Homo sapiens), sequence (P01375 whole entry, looked up): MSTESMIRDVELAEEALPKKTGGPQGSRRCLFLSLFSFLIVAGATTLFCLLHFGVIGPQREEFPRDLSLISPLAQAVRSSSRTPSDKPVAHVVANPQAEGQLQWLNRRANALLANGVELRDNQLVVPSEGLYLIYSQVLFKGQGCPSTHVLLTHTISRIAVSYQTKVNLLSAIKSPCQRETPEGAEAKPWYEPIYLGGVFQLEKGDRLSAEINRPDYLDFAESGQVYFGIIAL
structure (smiles),measurement,setting,value
CC(=NC#N)N(C)Cc1ccc(Cl)nc1,outcome,[1],inactive
same,outcome,[2],inactive
same,outcome,[3],inactive
same,outcome,[4],inactive
same,outcome,[5],inactive
same,outcome,[6],inactive
same,outcome,[7],inactive
same,outcome,[8],inactive
same,outcome,[9],inactive
same,outcome,[10],inactive
same,outcome,[11],inactive
same,outcome,[12],inactive
same,outcome,[13],inactive
same,outcome,[14],inactive
same,outcome,[15],inactive
same,outcome,[16],inactive
same,outcome,[17],inactive
CCC(CC)Nc1c([N+](=O)[O-])cc(C)c(C)c1[N+](=O)[O-],AC50,[1],36.1 µM (active)
same,AC50,[2],20 µM (active)
same,outcome,[5],inactive
same,AC50,[6],26.4 µM (active)
same,AC50,[7],15 µM (active)
same,AC50,[8],28.5 µM (active)
same,AC50,[10],20 µM (active)
same,AC50,[11],29.1 µM (active)
same,AC50,[12],22.7 µM (active)
same,AC50,[13],29.5 µM (active)
same,AC50,[14],29.2 µM (active)
same,AC50,[15],28.3 µM (active)
same,AC50,[16],28.9 µM (active)
same,AC50,[17],12.3 µM (active)
same,outcome,[18],inactive
N#CSCSC#N,AC50,[1],5.46 µM (active)
same,AC50,[2],10.6 µM (active)
same,AC50,[3],5.66 µM (active)
same,AC50,[4],5.23 µM (active)
same,outcome,[5],inactive
same,AC50,[6],3.89 µM (active)
same,AC50,[7],5.56 µM (active)
same,AC50,[8],5.28 µM (active)
same,AC50,[9],7.73 µM (active)
same,AC50,[10],7.16 µM (active)
same,AC50,[11],11.9 µM (active)
same,AC50,[12],11.1 µM (active)
same,AC50,[13],8.84 µM (active)
same,AC50,[14],3.25 µM (active)
same,AC50,[15],11.7 µM (active)
same,AC50,[16],1.99 µM (active)
same,AC50,[17],6.08 µM (active)
CC(C)N(C(=O)SCC(Cl)=C(Cl)Cl)C(C)C,AC50,[1],26.4 µM (active)
same,AC50,[2],31.7 µM (active)
same,AC50,[4],29.5 µM (active)
same,AC50,[5],30.1 µM (active)
same,AC50,[6],32.3 µM (active)
same,AC50,[7],29.8 µM (active)
same,AC50,[8],31.3 µM (active)
same,AC50,[10],36.6 µM (active)
same,AC50,[11],31.3 µM (active)
same,AC50,[12],31.8 µM (active)
same,AC50,[13],36.7 µM (active)
same,AC50,[14],36.5 µM (active)
same,AC50,[15],31 µM (active)
same,AC50,[16],38 µM (active)
same,AC50,[17],31.5 µM (active)
Cc1cc(C2CC2)nc(Nc2ccccc2)n1,outcome,[1],inactive
same,outcome,[2],inactive
same,AC50,[3],7.61 µM (active)
same,AC50,[4],20.3 µM (active)
same,outcome,[5],inactive
same,outcome,[6],inactive
same,AC50,[7],15.7 µM (active)
same,outcome,[8],inactive
same,AC50,[10],28.2 µM (active)
same,outcome,[11],inactive
same,AC50,[12],34.4 µM (active)
same,outcome,[13],inactive
same,AC50,[14],7.66 µM (active)
same,outcome,[15],inactive
same,AC50,[16],34.3 µM (active)
same,AC50,[17],15 µM (active)
CC(C1CC1)C(O)(Cn1cncn1)c1ccc(Cl)cc1 (stereo not drawn),outcome,[1],inactive
same,outcome,[2],inactive
same,outcome,[3],inactive
same,outcome,[4],inactive
same,outcome,[5],inactive
same,AC50,[6],4.36 µM (active)
same,outcome,[7],inactive
same,outcome,[8],inactive
same,outcome,[10],inactive
same,outcome,[11],inactive
same,outcome,[12],inactive
same,outcome,[13],inactive
same,outcome,[14],inactive
same,outcome,[15],inactive
same,outcome,[16],inactive
same,outcome,[17],inactive
same,AC50,[18],5.27 µM (active)
CSC1=N[C@@](C)(c2ccccc2)C(=O)N1Nc1ccccc1,outcome,[1],inactive
same,AC50,[2],15.2 µM (active)
same,outcome,[4],inactive
same,outcome,[5],inactive
same,outcome,[6],inactive
same,outcome,[7],inactive
same,AC50,[8],14.3 µM (active)
same,AC50,[9],11.4 µM (active)
same,AC50,[10],11.5 µM (active)
same,AC50,[11],20 µM (active)
same,AC50,[12],8.29 µM (active)
same,outcome,[13],inactive
same,AC50,[14],7.23 µM (active)
same,AC50,[15],8.81 µM (active)
same,AC50,[16],9.67 µM (active)
same,outcome,[17],inactive
COc1cccc(C(=O)NN(C(=O)c2cc(C)cc(C)c2)C(C)(C)C)c1C,outcome,[2],inactive
same,outcome,[3],inactive
same,outcome,[5],inactive
same,outcome,[6],inactive
same,outcome,[7],inactive
same,outcome,[8],inactive
same,outcome,[9],inactive
same,outcome,[10],inactive
same,outcome,[11],inactive
same,outcome,[12],inactive
same,outcome,[13],inactive
same,outcome,[14],inactive
same,outcome,[15],inactive
same,outcome,[16],inactive
same,outcome,[17],inactive
